Measured values from PubChem BioAssay (Tox21).
Inconclusive results are not listed. The source made the active and inactive calls. Unless noted, calls come from the whole dose curve.

Experiments:
[1] = Nuclear factor erythroid 2-related factor 2/antioxidant responsive element (Nrf2/ARE) small molecule agonists: qHTS cell viability counter screen in human keratinocytes (AID 1919968; active = well fitted curve in the direction sought with a large enough effect in the repeat runs; an effect the other way counts as inactive or inconclusive; note: nearly all actives have a fitted effect of over 55% in size)
In short: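 Measured as CellTiter-Fluor fluorescence, this readout tracks cytotoxicity in the same wells as the ARE-luciferase screen. HaCaT reporter cells (1,500/well) received compounds after a 5 h pre-incubation and were exposed for 23 h.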

[2] = target: Gonadotropin-releasing hormone receptor (Homo sapiens) (UniProt P30968); experiment: Human gonadotropin-releasing hormone receptor (GnRHR) small molecule agonists, calcium flux assay in GnRHR-HEK293 cells (AID 1920063); note: nearly all actives have a fitted effect of over 35% in size
Gonadotropin-releasing hormone receptor (Homo sapiens), sequence (P30968 whole entry, looked up): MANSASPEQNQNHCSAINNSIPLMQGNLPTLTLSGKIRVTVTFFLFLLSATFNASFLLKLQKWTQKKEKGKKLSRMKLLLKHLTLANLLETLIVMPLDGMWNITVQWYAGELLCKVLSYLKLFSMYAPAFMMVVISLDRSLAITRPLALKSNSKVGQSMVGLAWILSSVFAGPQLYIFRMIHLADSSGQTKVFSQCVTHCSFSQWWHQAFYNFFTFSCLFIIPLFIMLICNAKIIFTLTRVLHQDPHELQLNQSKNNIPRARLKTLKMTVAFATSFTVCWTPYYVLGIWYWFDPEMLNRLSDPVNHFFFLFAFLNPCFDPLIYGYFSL
In short: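 Fluorescence kinetics (480 nm excitation, 540 nm emission; 3 min, 1 s steps) report calcium mobilisation in human GnRHR-HEK293 cells in agonist mode. Dye incubation: 1 h, 37 C.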

[3] = target: KiSS-1 receptor (Homo sapiens) (UniProt Q969F8); experiment: Human kisspeptin (KISS1R) small molecule agonists, calcium flux assay in KISS1R-HEK293 cells (AID 1920064; active = well fitted curve in the direction sought with a large enough effect in the repeat runs; an effect the other way counts as inactive or inconclusive)
KiSS-1 receptor (Homo sapiens), sequence (Q969F8 whole entry, looked up): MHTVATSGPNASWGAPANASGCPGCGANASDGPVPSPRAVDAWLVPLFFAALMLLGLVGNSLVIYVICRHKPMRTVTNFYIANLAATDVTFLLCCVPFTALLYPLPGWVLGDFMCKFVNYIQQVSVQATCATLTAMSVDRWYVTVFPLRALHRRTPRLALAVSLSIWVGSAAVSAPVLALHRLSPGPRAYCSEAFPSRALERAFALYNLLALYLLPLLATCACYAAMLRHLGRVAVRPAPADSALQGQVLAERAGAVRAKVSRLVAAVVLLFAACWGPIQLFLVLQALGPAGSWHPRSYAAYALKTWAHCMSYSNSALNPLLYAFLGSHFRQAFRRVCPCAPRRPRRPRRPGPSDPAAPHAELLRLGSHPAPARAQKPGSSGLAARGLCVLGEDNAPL
In short: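 Measures KISS1R agonism through calcium-sensitive dye fluorescence in stably transfected HEK293 cells, read for 3 min after pin-tool compound delivery; 15-point titrations in triplicate.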

[4] = G protein-coupled receptor (GPCR) small molecule agonists, calcium flux assay: HEK293 wild type cell line counter screen (AID 1920065)
In short: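 Readout: fluorescence at 480 nm excitation/540 nm emission, sampled at 1 s intervals for 3 min. Cells had been cultured 18 h, then dye-loaded 1 h at 37 C before compound or ATP addition.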

[5] = p53 small molecule agonists, cell-based qHTS assay with human liver microsomes (AID 1963577);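 note: p53 response element beta-lactamase reporter cells with liver microsomes plus NADPH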
In short: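 With metabolic activation: human liver microsomes (0.5 mg/mL final) plus NADPH (0.5 mg/mL final) added alongside compounds to p53RE-bla cells; 16 h 37 C exposure; beta-lactamase read by LiveBLAzer fluorescence.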

[6] = p53 small molecule agonists, cell-based qHTS assay with rat liver microsomes (AID 1963578)
In short: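 Metabolic activation by rat liver microsomes and NADPH, each 0.5 mg/mL final, added right after compounds to p53RE-bla reporter cells (4,000/well, plated 5 h earlier). 16 h at 37 C, then LiveBLAzer substrate for 2 h at room temperature in the dark; fluorescence read-out.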

[7] = p53 small molecule agonists, cell-based qHTS assay with rat liver microsomes: qHTS cell viability counter screen (AID 1963580); note: nearly all actives have a fitted effect of over 45% in size
In short: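 p53RE-bla HCT-116 cells were exposed 16 h at 37 C to compounds with rat liver microsomes (0.5 mg/mL) and NADPH (0.5 mg/mL). Viability was measured in the same wells as ATP content by CellTiter-Glo luminescence.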

[8] = p53 small molecule agonists, cell-based qHTS assay: qHTS cell viability counter screen (AID 1963581); note: nearly all actives have a fitted effect of over 45% in size
In short: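 In the same plates used for the p53 bla reporter, HCT-116 cells given compounds for 16 h at 37 C received CellTiter-Glo; luminescence was recorded 30 min later at room temperature.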

[9] = p53 small molecule agonists, cell-based qHTS assay (AID 1963582; active = well fitted activation curve with a large enough effect in the signal ratio in the repeat runs, not every such curve was filed as active; the % refers to the signal ratio)
In short: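 Compounds are pin-transferred in DMSO onto p53RE-bla cells and incubated 16 h at 37 C. The B/G FRET beta-lactamase substrate is then applied for 2 h at RT and fluorescence recorded.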

[10] = target: 5-hydroxytryptamine receptor 2A (Homo sapiens) (UniProt P28223); experiment: 5-hydroxytryptamine receptor 2A (HTR2A) small molecule antagonists, cell-based qHTS assay (AID 1963586); note: nearly all actives have a fitted effect of over 45% in size
5-hydroxytryptamine receptor 2A (Homo sapiens), sequence (P28223 whole entry, looked up): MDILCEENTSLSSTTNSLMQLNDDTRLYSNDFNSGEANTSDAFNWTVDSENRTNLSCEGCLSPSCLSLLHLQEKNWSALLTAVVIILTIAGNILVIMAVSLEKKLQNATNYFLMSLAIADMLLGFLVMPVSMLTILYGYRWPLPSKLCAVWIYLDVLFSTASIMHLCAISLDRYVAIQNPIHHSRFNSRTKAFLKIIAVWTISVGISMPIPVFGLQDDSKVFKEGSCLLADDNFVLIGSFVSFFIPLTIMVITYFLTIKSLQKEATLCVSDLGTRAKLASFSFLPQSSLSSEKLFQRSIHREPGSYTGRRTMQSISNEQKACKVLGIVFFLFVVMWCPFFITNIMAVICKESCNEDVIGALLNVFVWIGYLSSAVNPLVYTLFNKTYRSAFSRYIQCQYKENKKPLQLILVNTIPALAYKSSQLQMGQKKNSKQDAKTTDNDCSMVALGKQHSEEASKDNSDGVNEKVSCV
In short: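 Antagonist-mode intracellular calcium assay: DOI (4 nM) added after 5 min compound pre-incubation at room temperature to dye-loaded HTR2A-CHO cells. Fluorescence followed for 3 min, sampled every second.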

[11] = target: 5-hydroxytryptamine receptor 2A (Homo sapiens) (UniProt P28223); experiment: 5-hydroxytryptamine receptor 2A (HTR2A) small molecule agonists, cell-based qHTS assay (AID 1963587); note: nearly all actives have a fitted effect of over 30% in size
In short: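 CHO cells stably expressing human HTR2A, plated 18 h, loaded with calcium dye 1 h at 37 C. Agonist mode: compounds added and intracellular calcium fluorescence recorded kinetically for 2 min at 1 sec intervals.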

[12] = target: Muscarinic acetylcholine receptor M1 (Homo sapiens) (UniProt P11229); experiment: Cholinergic receptor muscarinic 1 (CHRM1) small molecule antagonists, cell-based qHTS assay (AID 1963588); note: nearly all actives have a fitted effect of over 40% in size
Muscarinic acetylcholine receptor M1 (Homo sapiens), sequence (P11229 whole entry, looked up): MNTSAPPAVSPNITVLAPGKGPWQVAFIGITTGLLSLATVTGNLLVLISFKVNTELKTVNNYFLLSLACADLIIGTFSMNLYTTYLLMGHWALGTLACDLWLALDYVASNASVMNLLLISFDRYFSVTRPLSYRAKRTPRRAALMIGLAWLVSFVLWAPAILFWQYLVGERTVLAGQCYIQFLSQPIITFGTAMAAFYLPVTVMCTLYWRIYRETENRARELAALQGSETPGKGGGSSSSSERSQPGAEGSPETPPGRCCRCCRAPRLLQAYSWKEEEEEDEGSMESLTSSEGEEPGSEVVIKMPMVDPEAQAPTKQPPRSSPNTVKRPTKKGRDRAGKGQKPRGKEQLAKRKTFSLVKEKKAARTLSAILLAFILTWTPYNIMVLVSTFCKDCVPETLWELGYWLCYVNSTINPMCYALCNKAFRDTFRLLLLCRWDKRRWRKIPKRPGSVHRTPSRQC
In short: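 CHRM1-CHO calcium-flux assay, antagonist mode. Cells were seeded 18 h, dye-loaded 1 h at 37 C and given compound for 5 min at RT, then acetylcholine was added at 50nM. FDSS fluorescence was read 3 min; 15 concentrations, three runs.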

[13] = target: Muscarinic acetylcholine receptor M1 (Homo sapiens) (UniProt P11229); experiment: Cholinergic receptor muscarinic 1 (CHRM1) small molecule agonists, cell-based qHTS assay (AID 1963589); note: nearly all actives have a fitted effect of over 35% in size
In short: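 Each compound was tested at 15 concentrations across three independent runs on dye-loaded CHO cells stably expressing human CHRM1, reading intracellular calcium fluorescence kinetically at 1 sec intervals.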

[14] = cAMP Responsive Elements (CRE) small molecule agonists, cell-based qHTS assay (AID 1963590)
In short: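 Cell line: CRE-bla HEK 293T; medium DMEM/10% dialyzed FBS/0.1 mM NEAA/1 mM pyruvate/25 mM HEPES; 3 h compound exposure; beta-lactamase FRET readout after 2 h substrate loading at RT.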

[15] = cAMP Responsive Elements (CRE) small molecule antagonists, cell-based qHTS assay (AID 1963591; active = well fitted inhibition curve with a large enough effect in the signal ratio in the repeat runs, not every such curve was filed as active; the % refers to the signal ratio)
In short: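 Inhibition of NKH477-driven (0.25 uM final) CRE-beta-lactamase signal in HEK293T cells, 3 h compound exposure at 37 °C, detected by FRET substrate fluorescence.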

[16] = target: Beta-2 adrenergic receptor (Homo sapiens) (UniProt P07550); experiment: Adrenergic beta2 receptor (ADRB2) small molecule agonists, cell-based qHTS assay (AID 1963593);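 note: CHO cells stably overexpressing human ADRB2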
Beta-2 adrenergic receptor (Homo sapiens), sequence (P07550 whole entry, looked up): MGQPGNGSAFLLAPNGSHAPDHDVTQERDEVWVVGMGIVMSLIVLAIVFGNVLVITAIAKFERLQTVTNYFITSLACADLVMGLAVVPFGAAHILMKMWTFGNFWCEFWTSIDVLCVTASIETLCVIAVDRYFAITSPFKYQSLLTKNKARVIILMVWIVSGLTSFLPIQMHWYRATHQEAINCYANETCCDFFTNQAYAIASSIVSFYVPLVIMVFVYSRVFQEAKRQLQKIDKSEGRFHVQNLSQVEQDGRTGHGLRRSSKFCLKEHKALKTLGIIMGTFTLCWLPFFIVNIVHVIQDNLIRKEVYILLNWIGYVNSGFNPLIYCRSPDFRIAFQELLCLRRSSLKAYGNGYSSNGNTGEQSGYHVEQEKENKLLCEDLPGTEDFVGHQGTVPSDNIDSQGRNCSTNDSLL
In short: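 CHO cells stably over-expressing ADRB2 were plated overnight at 37C, then dosed with compounds plus a stimulation mix containing 100uM IBMX and 25uM Ro-20-1724 for 0.5hr at room temperature. cAMP was measured by HTRF competition, 1hr.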

[17] = target: D(2) dopamine receptor (Homo sapiens) (UniProt P14416); experiment: Dopamine D2 receptor (DRD2) small molecule agonists, cell-based qHTS assay (AID 1963594); note: nearly all actives have a fitted effect of over 35% in size
D(2) dopamine receptor (Homo sapiens), sequence (P14416 whole entry, looked up): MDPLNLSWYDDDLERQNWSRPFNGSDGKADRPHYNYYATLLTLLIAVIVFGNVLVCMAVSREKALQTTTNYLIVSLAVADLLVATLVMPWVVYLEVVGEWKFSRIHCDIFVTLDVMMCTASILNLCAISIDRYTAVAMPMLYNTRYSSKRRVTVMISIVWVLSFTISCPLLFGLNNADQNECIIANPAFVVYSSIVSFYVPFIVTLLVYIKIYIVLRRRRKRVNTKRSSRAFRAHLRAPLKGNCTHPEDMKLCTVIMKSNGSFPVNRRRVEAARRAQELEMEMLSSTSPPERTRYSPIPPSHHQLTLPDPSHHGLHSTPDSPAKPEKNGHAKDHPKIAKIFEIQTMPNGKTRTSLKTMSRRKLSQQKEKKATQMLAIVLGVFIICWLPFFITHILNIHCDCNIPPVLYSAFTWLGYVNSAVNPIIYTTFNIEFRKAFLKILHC
In short: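 HEK293 cells stably expressing human DRD2, pre-treated with PDE inhibitor Ro20-1724 (0.1 mM final) and compound 10 min at room temperature, then stimulated with NKH477 (200nM […]) for 30 min. cAMP read by HTRF (665/620 nm).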

[18] = target: D(2) dopamine receptor (Homo sapiens) (UniProt P14416); experiment: Dopamine D2 receptor (DRD2) small molecule antagonists, cell-based qHTS assay (AID 1963595; active = well fitted inhibition curve with a large enough effect in the signal ratio in the repeat runs, with a control signal flat; the % refers to the signal ratio)
In short: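 Stable D2 receptor HEK293 line, 24 h after seeding. Compound preincubated 10 min, then quinpirole (12 nM) with forskolin analogue NKH477 (200 nM), 30 min, room temperature. Detection by time-resolved FRET of cAMP.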

[19] = p53 small molecule agonists, cell-based qHTS assay with human liver microsomes: qHTS cell viability counter screen (AID 1963579); note: nearly all actives have a fitted effect of over 45% in size
In short: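 Metabolic activation used human liver microsomes and NADPH, both 0.5 mg/mL final, over 16 hours at 37 C on p53RE-bla cells (4,000/well). Cytotoxicity measured by CellTiter-Glo luminescence, 30 min at room temperature.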

[20] = target: Beta-2 adrenergic receptor (Homo sapiens) (UniProt P07550); experiment: Adrenergic beta2 receptor (ADRB2) small molecule antagonists, cell-based qHTS assay (AID 1963592); note: series mostly up to about 92 µM; nearly all actives have a fitted effect of over 50% in size
In short: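 Cells (CHO, stable ADRB2 overexpression) incubated 18-20hr at 37C; compounds added from DMSO; agonist mix (1nM isoproterenol, 100uM IBMX, 25uM Ro-20-1724) added; 0.5hr RT; d2-cAMP and anti-cAMP-cryptate added; 1hr RT; 665/615 nm read.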
% is set by controls: 0 for no effect and ±100 for the full control effect.

C=CCCCCCC
inactive: Potency [1] | Potency [2] | Potency [3] | Potency [4] | Potency [5] | Potency [6] | Potency [7] | Potency [8] | Potency [9] | Potency [10] | Potency [11] | Potency [12] | Potency [13] | Potency [14] | Potency [15] | Potency [16] | Potency [17] | Potency [18]

CCc1ccc2c(c1)C(=O)c1ccccc1C2=O
inactive: Potency [1] | Potency [2] | Potency [3] | Potency [4] | Potency [5] | Potency [6] | Potency [19] | Potency [8] | Potency [9] | Potency [10] | Potency [11] | Potency [12] | Potency [13] | Potency [20] | Potency [16] | Potency [17] | Potency [18]

Cc1c(Nc2ncccc2C(=O)O)cccc1C(F)(F)F
inactive: Potency [1] | Potency [2] | Potency [3] | Potency [4] | Potency [5] | Potency [6] | Potency [19] | Potency [9] | Potency [10] | Potency [11] | Potency [12] | Potency [14] | Potency [20] | Potency [16] | Potency [17] | Potency [18]

CC(CO)(CO)CO
inactive: Potency [1] | Potency [2] | Potency [3] | Potency [4] | Potency [5] | Potency [6] | Potency [19] | Potency [8] | Potency [10] | Potency [11] | Potency [12] | Potency [13] | Potency [14] | Potency [15] | Potency [20] | Potency [17] | Potency [18]

CC1=CC(=C(c2ccc(N)cc2)c2ccc(N)cc2)C=CC1=N
inactive: activity change, negative = cytotoxicity [1] -10.2% [at 8.39 µM] | activity change [2] -1.28% [at 5.22 µM, stronger effect = higher value] | activation [3] 0.102% [at 6.97 µM] | activation [4] -0.23% [at 5.23 µM] | activation [5] -13.4% [at 5.99 µM] | activation [6] -2.26% [at 5.99 µM] | activity change, negative = cytotoxicity [19] -13.2% [at 5.99 µM] | activity change, negative = cytotoxicity [8] -0.979% [at 5.99 µM] | activity, negative = inhibition [10] 14.5% [at 5.62 µM] | activity, negative = inhibition [12] -8.08% [at 5.58 µM] | activation [13] -0.812% [at 6.97 µM] | activation [14] -0.0749% [at 8.39 µM] | activity change, negative = inhibition [15] -12.2% [at 8.39 µM] | activity change, negative = inhibition [20] -4.98% [at 8.39 µM] | activation [16] -33.8% [at 8.39 µM] | activation [17] -0.554% [at 8.39 µM] | activity change, negative = inhibition [18] 0.406% [at 8.38 µM]

c1ccc(-c2nc3ccccc3[nH]2)cc1
inactive: Potency [1] | Potency [2] | Potency [3] | Potency [4] | Potency [5] | Potency [6] | Potency [19] | Potency [9] | Potency [10] | Potency [11] | Potency [12] | Potency [13] | Potency [14] | Potency [15] | Potency [20] | Potency [17] | Potency [18]

Cc1ccc(C(C)(C)C)c(O)c1
inactive: Potency [1] | Potency [2] | Potency [3] | Potency [4] | Potency [5] | Potency [6] | Potency [19] | Potency [8] | Potency [9] | Potency [10] | Potency [13] | Potency [20] | Potency [17]

CC(C)(C)c1cc(CO)cc(C(C)(C)C)c1O
inactive: Potency [1] | Potency [2] | Potency [3] | Potency [4] | Potency [5] | Potency [6] | Potency [19] | Potency [9] | Potency [11] | Potency [13] | Potency [14] | Potency [20] | Potency [17] | Potency [18]
